# Test system: HCI01 (cells of a triple-negative basal-like breast cancer xenograft)
# Assay: cell viability of combination (% of vehicle); higher = less cytotoxic
# Details: 1 µM; 72 h; partner dose: 10 nM
# Description: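 PDX cells were treated for 72 h with each drug at 1 µM plus carfilzomib (10 nM; 100 nM for WHIM2). Luciferase viability is expressed as percent of vehicle.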
row,Compound,cell viability of combination
1,CCCCCCCCCCCCCCCC[n+]1ccccc1.[Cl-] [Cetylpyridinium Chloride] + CC(C)C[C@H](NC(=O)[C@H](CCc1ccccc1)NC(=O)CN1CCOCC1)C(=O)N[C@@H](Cc1ccccc1)C(=O)N[C@@H](CC(C)C)C(=O)[C@@]1(C)CO1 [Carfilzomib],77
2,CCCCCCCCCCCCCCCC[N+](C)(C)C.[Br-] [Cetrimonium Bromide (CTAB)] + CC(C)C[C@H](NC(=O)[C@H](CCc1ccccc1)NC(=O)CN1CCOCC1)C(=O)N[C@@H](Cc1ccccc1)C(=O)N[C@@H](CC(C)C)C(=O)[C@@]1(C)CO1 [Carfilzomib],72.8
3,Cc1cc(C(C#N)c2ccc(Cl)cc2)c(Cl)cc1NC(=O)c1cc(I)cc(I)c1O (stereo not given) [Closantel] + CC(C)C[C@H](NC(=O)[C@H](CCc1ccccc1)NC(=O)CN1CCOCC1)C(=O)N[C@@H](Cc1ccccc1)C(=O)N[C@@H](CC(C)C)C(=O)[C@@]1(C)CO1 [Carfilzomib],70.3
4,Cc1cc(C(C#N)c2ccc(Cl)cc2)c(Cl)cc1NC(=O)c1cc(I)cc(I)c1[O-].[Na+] (stereo not given) [Closantel Sodium] + CC(C)C[C@H](NC(=O)[C@H](CCc1ccccc1)NC(=O)CN1CCOCC1)C(=O)N[C@@H](Cc1ccccc1)C(=O)N[C@@H](CC(C)C)C(=O)[C@@]1(C)CO1 [Carfilzomib],68.9
5,CCCCCCCCCCCC[N+](C)(C)CCOc1ccccc1.[Br-] [Domiphen Bromide] + CC(C)C[C@H](NC(=O)[C@H](CCc1ccccc1)NC(=O)CN1CCOCC1)C(=O)N[C@@H](Cc1ccccc1)C(=O)N[C@@H](CC(C)C)C(=O)[C@@]1(C)CO1 [Carfilzomib],71.1

# — the supplement of paper PMC6992640
